Screening results: PubChem, Broad Institute
CD40 NFkB inh – CD40 pathway inhibition in BL2 cells. AID 1053188. BL2 NF-kB luciferase reporter, CD40L-induced, 4 h. actives 0.94% (n = 83,000). inhibition, % at 10 µM;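 active means mean inhibition of at least 50% with a set share of replicates also reaching that level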
Hits are given with their value; – = inactive; [ ] = dose if it differs, or a comment. The sample as a whole holds a higher share of hits than the screen did.

SMILES | CD40 NFkB inh
N#C[C@@H]1[C@H](c2ccc(C#Cc3ccccc3F)cc2)[C@@H](CO)N1C(=O)C1CC1 | 86[25 µM]
C=C(C)Cn1c(SCC#N)nc2ccccc2c1=O | –
N#C[C@@H]1[C@@H](c2ccccc2-c2cccc(F)c2)[C@@H](CO)N1C(=O)C1CC1 | –
CCN1CCN(CCC(=O)Nc2ccc3c(c2)OCO3)CC1 | –
CC(C)Sc1nc2c(c(=O)n(C)c(=O)n2C)n1C | –
O=C(Nc1cc(F)ccc1F)N1CCCCN2[C@H](C1)[C@H](c1ccc(C3=CCCCC3)cc1)[C@@H]2CO | –
Cc1cc(NCCN2CCOCC2)n2c(nc3ccccc32)c1C#N | –
COc1cc(OC)cc(C(=O)OCC(=O)c2cc(C)n(CC3CCCO3)c2C)c1 (stereo not given) | –
COc1ccc(NC(=O)Nc2ccc3c(c2)C(=O)N([C@@H](C)CO)C[C@@H](C)[C@H](CN(C)Cc2ccc(C(F)(F)F)cc2)OCCCC[C@@H](C)O3)cc1 | –
COc1ccc(NC(=O)Nc2ccc3c(c2)C(=O)N([C@H](C)CO)C[C@H](C)[C@H](CN(C)Cc2ccc(C(F)(F)F)cc2)OCCCC[C@@H](C)O3)cc1 | –
O=[N+]([O-])c1ccc(CS(=O)c2ccccc2)cc1 (stereo not given) | –
O=C(C1CCOCC1)N1CC(=O)N2[C@H](CO)[C@@H](c3ccc(C#CCc4ccccc4)cc3)[C@@H]2C1 | –
COC(=O)CNC(=O)c1cccc(Cl)c1 | –
CNC(=O)C1CC(=O)N(c2ccc(OCC(=O)NCc3ccccc3)cc2)C1 (stereo not given) | –
COc1cccc(C#Cc2ccc([C@H]3[C@@H](C#N)N(C(=O)C4CCCC4)[C@@H]3CO)cc2)c1 | 76.6
COc1ccc(NC(=O)Cn2nc(C(=O)O)c3ccccc3c2=O)cc1S(=O)(=O)N1CCCCC1 | –
O=S(=O)(c1cccs1)N1CCN(c2ccccn2)CC1 | –
Cc1onc(-c2ccccc2)c1C(=O)Oc1ccccc1 | –
Cc1nnnn1/C(=C\c1ccccc1)C(=O)OCC(=O)Nc1ccc(Cl)cc1F | 78
CCCNC(=O)N1[C@@H](C#N)[C@H](c2ccc(-c3cccc(OC)c3)cc2)[C@@H]1CO | 50.7[25 µM]
C[C@@H]1CN([C@@H](C)CO)C(=O)CCCn2nncc2CO[C@@H]1CN(C)C(=O)C1CC1 | –
Cc1cc(C)c(NC(=O)CSc2nc(=O)n(CCN3CCOCC3)c3c2CCCC3)c(C)c1 | –
O=C(c1ccc(S(=O)(=O)Nc2ccccc2Cl)cc1)N1CCOCC1 | –
O=C(c1ccccc1)c1ccc(C(=O)N2CCCC(C(F)(F)F)C2)cc1 (stereo not given) | –
COc1ccc2c3c(n(C)c2c1)[C@@H](CO)N(CC1CC1)CC31CN(S(=O)(=O)c2cn(C)cn2)C1 | –
SMILES | CD40 NFkB inh
Cc1nc(C)c(NC(=O)N2CCc3ccccc32)cc1NC(=O)N1CCc2ccccc21 | –
O=C(c1ccc2nc(-c3ccccc3)c(-c3ccccc3)nc2c1)N1CCCCC1 | –
O=C(Nc1ccc(-n2cnnn2)cc1)c1cn2ccccc2n1 | –
O=C(COC(=O)c1ccccc1[N+](=O)[O-])NC(=O)c1ccccc1 | –
Cc1ccc(P(=O)(CSC(=N)N)c2ccc(C)cc2)cc1 | 61
Cc1ccc(-c2ccc([C@H]3[C@H]4CN(C(=O)NC(C)C)CC(=O)N4[C@H]3CO)cc2)cc1 | –
N=c1cc(C2(O)CCCCC2)n2c(nc3ccccc32)s1 | 66
N#C[C@H]1[C@@H](c2ccc(C#CC3CC3)cc2)[C@@H](CO)N1C(=O)Nc1ccc(F)cc1 | –
CCOC(=O)c1[nH]c(C)c(C(=O)Nc2ccc3c(c2)OCCO3)c1C | –
Cc1sc(NC(=O)c2ccccc2)c(C(=O)N2CCN(C)CC2)c1C | –
O=C(COC(=O)c1ccccc1-n1cnnn1)c1ccccc1 | –
CCOC(=O)c1nc(C)[nH]c1C(=O)OCC | –
CCOC(=O)N1CCc2c(sc(NC(=O)CN3CCOCC3)c2C#N)C1 | –
C[C@@H]1CN([C@H](C)CO)C(=O)c2cc(NC(=O)Nc3ccc4c(c3)OCO4)ccc2O[C@@H]1CN(C)Cc1ccncc1 | –
CC(C)CSc1nsc(N)n1 | –
Cc1noc(C)c1S(=O)(=O)Nc1ccc2c(c1)CC(=O)N([C@@H](C)CO)C[C@@H](C)[C@@H](CN(C)Cc1ccc(Cl)c(Cl)c1)O2 | –
C/C=C/c1ccc([C@@H]2[C@H](CO)N(C(=O)Cc3cccnc3)[C@H]2CNC(C)=O)cc1 | –
COc1ccc(Nc2nc(N3CCCCC3)nc3ccccc23)c(OC)c1 | –
COCC(=O)Nc1ccc2c(c1)C(=O)N(C)C[C@H](OC)[C@H](C)CN(CCc1ccccc1)[C@@H](C)CO2 | –
O=C(C[C@H]1C=C[C@H](NC(=O)NC2CCCC2)[C@H](CO)O1)NCc1ccc(F)cc1 | –
Cc1nc(-c2ccc3c(c2)OCCCO3)cs1 | –
O=C1C(Br)=C(c2ccccc2)C(c2ccccc2)=C1c1ccccc1 | 82.0
CC(C)CCC(CCNCc1ccccn1)c1ccc2c(c1)OCO2 (stereo not given) | –
O=[N+]([O-])c1ccc2c(c1)C=C1CCCCC1(N1CCCCC1)O2 (stereo not given) | –
Cc1cnc(NC(=O)COc2ccc3c(c2)CCC3)s1 | –
SMILES | CD40 NFkB inh
CNC(=O)c1c(C)noc1C | –
COc1ccc(CN2CC(C(=O)NCc3ccc4c(c3)OCO4)CC2=O)cc1 (stereo not given) | –
O=C(NCCc1ccccc1)c1noc2c1CCc1ccccc1-2 | –
Cc1sc(-c2ccccn2)nc1OC(=O)c1ccc(F)cc1F | –
Cc1c(C#N)c(N)nc(Cl)c1C#N | –
COc1ccccc1C(=O)Nc1nc(-c2ccc3c(c2)OCCO3)cs1 | 50
N#C[C@H]1[C@H](c2ccc(C#CC3CCCC3)cc2)[C@@H](CO)N1C(=O)Nc1ccc(F)cc1 | –
COC(=O)C1C(C(=O)OC)C1(c1ccccc1)c1ccccc1 (stereo not given) | –
CCN(CC)CC(C)(C)C(=O)/C=C/c1ccc(/C=C/C(=O)C(C)(C)CN(CC)CC)cc1 | 74.8
O=C(Nc1ccccc1N1CCCCC1)c1ccc(-c2ccc(Cl)cc2)o1 | –
CSCCC(NC(=O)OC(C)(C)C)C(=O)Oc1ccc2c(=O)c(-c3ccc4c(c3)OCCO4)coc2c1 (stereo not given) | –
COc1ccc(S(=O)(=O)Nc2ccc3c(c2)C(=O)N([C@@H](C)CO)C[C@@H](C)[C@@H](CN(C)Cc2ccc(C(F)(F)F)cc2)OCCCC[C@H](C)O3)cc1 | 73[25 µM]
c1ccc2c(c1)CC(N1CCCCC1)c1ccccc1N2 (stereo not given) | –
O=C(COC(=O)Cc1ccsc1)Nc1ccc(Cl)cc1F | –
